Data published in article PMC7862700, “An all-to-all approach to the identification of sequence-specific readers for epigenetic DNA modifications on cytosine”.

Key:
Assay in all cases: DAPPL (digital affinity profiling via proximity ligation, sequencing); 10 mM Tris-HCl pH 7.5, 50 mM NaCl, 1 mM DTT, 4% glycerol, room temperature, 30 min; GST-TFs on glutathione beads, 16-mer random dsDNA library, 0.1% formaldehyde crosslink after washing; high values mean tight binding
FLI1 = target: T1, FLI1 (Homo sapiens, UniProt Q01543 1-452); conditions: protein: recombinant; tags: N-terminal GST; dsDNA, one strand shown
T1 sequence: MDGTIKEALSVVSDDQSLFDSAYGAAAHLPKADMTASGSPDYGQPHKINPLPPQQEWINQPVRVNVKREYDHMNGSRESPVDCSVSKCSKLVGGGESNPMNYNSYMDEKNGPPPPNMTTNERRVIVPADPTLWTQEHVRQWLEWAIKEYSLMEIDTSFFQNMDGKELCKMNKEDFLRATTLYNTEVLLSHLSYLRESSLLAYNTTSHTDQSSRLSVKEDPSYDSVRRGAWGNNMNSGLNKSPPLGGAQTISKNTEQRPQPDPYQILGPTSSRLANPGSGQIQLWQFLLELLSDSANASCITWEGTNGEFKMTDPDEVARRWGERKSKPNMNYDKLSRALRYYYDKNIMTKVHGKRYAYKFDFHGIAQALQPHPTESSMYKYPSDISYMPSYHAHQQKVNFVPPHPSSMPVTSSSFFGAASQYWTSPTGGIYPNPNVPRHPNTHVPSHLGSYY
Method in brief: (§1)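 A tag-only sample was pooled with DNA-barcoded human transcription factors that had been expressed in yeast as GST fusions and captured on glutathione beads. The pools were incubated for 30 min at room temperature with 200 nmole of a random double-stranded 16-mer DNA library in Tris/NaCl/DTT/glycerol buffer, then washed, crosslinked with 0.1% formaldehyde, proximity-ligated (BsaI/T4 ligase, 1 h, 37 °C), PCR-amplified and sequenced on an Illumina NextSeq500. Binding signal is each hexamer's read frequency for a factor divided by its frequency for the tag-only sample.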

ELK1 = target: T2, ELK1 (Homo sapiens, UniProt P19419 1-428); conditions: protein: recombinant; tags: N-terminal GST; dsDNA, one strand shown
T2 sequence: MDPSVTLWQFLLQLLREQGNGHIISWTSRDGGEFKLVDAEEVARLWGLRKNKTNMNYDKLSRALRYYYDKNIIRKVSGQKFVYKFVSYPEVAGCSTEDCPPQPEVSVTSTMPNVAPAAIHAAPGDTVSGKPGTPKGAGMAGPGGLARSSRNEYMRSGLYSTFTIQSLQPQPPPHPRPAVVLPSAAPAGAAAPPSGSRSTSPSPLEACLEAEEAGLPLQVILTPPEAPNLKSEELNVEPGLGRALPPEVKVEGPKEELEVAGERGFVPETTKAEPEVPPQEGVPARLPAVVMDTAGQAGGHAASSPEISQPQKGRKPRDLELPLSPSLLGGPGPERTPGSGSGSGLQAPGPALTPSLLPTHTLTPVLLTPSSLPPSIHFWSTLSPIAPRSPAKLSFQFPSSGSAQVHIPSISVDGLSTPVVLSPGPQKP
Method in brief: as §1

GABPA = target: T3, GABPA (Homo sapiens, UniProt Q06546 1-454); conditions: protein: recombinant; tags: N-terminal GST; dsDNA, one strand shown
T3 sequence: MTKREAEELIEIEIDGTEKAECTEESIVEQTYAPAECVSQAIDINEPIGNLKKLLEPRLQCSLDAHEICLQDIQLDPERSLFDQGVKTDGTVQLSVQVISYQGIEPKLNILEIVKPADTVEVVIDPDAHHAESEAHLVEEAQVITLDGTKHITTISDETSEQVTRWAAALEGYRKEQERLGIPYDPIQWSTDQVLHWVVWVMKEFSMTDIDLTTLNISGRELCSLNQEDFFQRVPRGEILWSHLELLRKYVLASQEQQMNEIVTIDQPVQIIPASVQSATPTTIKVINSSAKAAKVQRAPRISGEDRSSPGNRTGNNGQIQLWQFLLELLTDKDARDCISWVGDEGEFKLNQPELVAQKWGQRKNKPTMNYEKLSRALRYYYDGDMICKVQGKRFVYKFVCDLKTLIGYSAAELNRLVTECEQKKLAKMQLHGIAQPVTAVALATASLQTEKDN
Method in brief: as §1

ERG = target: T4, ERG (Homo sapiens, UniProt P11308 1-479); conditions: protein: recombinant; tags: N-terminal GST; dsDNA, one strand shown
T4 sequence: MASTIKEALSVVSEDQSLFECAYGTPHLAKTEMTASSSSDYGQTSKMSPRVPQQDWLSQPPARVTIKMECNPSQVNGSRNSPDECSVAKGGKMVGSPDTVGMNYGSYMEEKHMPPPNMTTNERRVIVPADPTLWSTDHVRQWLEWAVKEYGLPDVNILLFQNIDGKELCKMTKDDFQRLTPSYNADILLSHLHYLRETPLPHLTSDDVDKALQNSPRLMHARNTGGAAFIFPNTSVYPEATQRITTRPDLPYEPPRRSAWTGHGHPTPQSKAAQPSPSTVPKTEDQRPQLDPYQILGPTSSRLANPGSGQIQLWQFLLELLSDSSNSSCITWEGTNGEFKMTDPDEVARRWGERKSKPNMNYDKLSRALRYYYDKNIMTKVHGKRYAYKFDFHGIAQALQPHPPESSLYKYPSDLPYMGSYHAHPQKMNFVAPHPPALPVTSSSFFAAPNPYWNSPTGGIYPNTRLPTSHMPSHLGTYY
Method in brief: as §1

ELF1 = ELF1 (Homo sapiens, UniProt P32519 1-619); conditions: protein: recombinant; tags: N-terminal GST; dsDNA, one strand shown
Chain of ELF1 (P32519 whole entry): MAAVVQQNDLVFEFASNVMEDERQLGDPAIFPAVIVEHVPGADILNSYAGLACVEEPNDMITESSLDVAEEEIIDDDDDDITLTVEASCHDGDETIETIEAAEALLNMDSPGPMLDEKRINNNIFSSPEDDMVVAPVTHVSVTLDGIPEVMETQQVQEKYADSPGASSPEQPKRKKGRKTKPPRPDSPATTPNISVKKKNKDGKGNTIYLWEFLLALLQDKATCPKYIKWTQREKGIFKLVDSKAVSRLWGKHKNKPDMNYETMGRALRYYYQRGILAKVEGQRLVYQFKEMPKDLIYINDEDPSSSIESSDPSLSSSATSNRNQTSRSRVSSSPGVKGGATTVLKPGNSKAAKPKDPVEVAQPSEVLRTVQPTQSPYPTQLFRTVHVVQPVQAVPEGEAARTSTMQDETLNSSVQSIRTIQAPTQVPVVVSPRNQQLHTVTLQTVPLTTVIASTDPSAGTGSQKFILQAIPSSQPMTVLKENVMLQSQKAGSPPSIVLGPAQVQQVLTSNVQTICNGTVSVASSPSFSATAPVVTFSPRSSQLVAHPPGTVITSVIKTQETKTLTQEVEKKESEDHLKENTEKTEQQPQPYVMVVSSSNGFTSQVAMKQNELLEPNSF
Method in brief: as §1

EHF = target: T5, EHF (Homo sapiens, UniProt Q9NZC4 1-300); conditions: protein: recombinant; tags: N-terminal GST; dsDNA, one strand shown
T5 sequence: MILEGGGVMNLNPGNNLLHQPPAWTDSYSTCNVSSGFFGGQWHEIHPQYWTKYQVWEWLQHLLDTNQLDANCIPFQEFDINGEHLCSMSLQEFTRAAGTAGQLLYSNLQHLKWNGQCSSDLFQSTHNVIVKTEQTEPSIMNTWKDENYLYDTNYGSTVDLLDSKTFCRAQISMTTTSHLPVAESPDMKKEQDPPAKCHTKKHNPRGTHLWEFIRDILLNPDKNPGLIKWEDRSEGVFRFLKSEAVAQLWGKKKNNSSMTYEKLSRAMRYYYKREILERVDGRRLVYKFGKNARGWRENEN
Method in brief: as §1

SPI1 = SPI1 (Homo sapiens, UniProt P17947 1-270); conditions: protein: recombinant; tags: N-terminal GST; dsDNA, one strand shown
Method in brief: as §1

SPIB = SPIB (Homo sapiens, UniProt Q01892 1-262); conditions: protein: recombinant; tags: N-terminal GST; dsDNA, one strand shown
Chain of SPIB (Q01892 whole entry): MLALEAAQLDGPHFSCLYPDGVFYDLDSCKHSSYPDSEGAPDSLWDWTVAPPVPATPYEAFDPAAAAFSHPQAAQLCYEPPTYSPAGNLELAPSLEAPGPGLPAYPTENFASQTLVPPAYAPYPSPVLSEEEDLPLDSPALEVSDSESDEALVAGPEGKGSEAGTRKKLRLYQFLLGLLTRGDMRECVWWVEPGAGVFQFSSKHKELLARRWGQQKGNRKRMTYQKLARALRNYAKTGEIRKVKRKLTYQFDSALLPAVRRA
Method in brief: as §1

ELK3 = target: T6, ELK3 (Homo sapiens, UniProt P41970 1-407); conditions: protein: recombinant; tags: N-terminal GST; dsDNA, one strand shown
T6 sequence: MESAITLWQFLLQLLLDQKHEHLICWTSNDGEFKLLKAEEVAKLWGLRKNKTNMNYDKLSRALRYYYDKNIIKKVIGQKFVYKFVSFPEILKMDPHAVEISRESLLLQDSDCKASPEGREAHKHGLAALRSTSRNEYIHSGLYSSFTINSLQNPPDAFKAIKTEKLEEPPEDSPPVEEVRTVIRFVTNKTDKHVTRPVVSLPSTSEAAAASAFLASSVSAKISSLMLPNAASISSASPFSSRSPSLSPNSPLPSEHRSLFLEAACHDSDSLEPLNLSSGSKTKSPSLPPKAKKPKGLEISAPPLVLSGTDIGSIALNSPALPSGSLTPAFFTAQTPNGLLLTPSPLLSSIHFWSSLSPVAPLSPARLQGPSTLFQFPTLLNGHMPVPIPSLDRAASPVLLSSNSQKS
Method in brief: as §1

FEV = target: T7, FEV (Homo sapiens, UniProt Q99581 1-238); conditions: protein: recombinant; tags: N-terminal GST; dsDNA, one strand shown
T7 sequence: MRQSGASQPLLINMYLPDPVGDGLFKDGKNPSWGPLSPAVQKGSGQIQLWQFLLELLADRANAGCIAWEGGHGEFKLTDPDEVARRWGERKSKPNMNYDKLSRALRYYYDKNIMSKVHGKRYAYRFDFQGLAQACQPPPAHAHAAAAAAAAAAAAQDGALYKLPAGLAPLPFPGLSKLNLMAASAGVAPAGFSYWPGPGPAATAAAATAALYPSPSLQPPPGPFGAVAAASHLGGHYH
Method in brief: as §1

ETV5 = ETV5 (Homo sapiens, UniProt P41161 1-510); conditions: protein: recombinant; tags: N-terminal GST; dsDNA, one strand shown
Chain of ETV5 (P41161 whole entry): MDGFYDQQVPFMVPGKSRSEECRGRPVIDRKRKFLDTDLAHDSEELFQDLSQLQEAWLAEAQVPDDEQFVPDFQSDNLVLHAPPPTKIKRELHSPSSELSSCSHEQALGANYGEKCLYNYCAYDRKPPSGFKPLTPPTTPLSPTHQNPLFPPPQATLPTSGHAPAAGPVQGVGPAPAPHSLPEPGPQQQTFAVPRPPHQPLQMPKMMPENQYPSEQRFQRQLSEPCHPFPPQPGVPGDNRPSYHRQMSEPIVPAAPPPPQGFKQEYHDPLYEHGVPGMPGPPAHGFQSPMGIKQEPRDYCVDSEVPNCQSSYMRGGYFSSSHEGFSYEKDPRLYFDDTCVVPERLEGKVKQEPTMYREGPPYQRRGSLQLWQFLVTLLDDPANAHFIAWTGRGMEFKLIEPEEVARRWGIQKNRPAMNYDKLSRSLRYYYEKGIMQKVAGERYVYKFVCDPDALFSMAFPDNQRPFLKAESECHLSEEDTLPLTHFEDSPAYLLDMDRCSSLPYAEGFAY
Method in brief: as §1

HSF1 = HSF1 (Homo sapiens, UniProt Q00613 1-529); conditions: protein: recombinant; tags: N-terminal GST; chain copies: 3; dsDNA, one strand shown
Chain of HSF1 (Q00613 whole entry): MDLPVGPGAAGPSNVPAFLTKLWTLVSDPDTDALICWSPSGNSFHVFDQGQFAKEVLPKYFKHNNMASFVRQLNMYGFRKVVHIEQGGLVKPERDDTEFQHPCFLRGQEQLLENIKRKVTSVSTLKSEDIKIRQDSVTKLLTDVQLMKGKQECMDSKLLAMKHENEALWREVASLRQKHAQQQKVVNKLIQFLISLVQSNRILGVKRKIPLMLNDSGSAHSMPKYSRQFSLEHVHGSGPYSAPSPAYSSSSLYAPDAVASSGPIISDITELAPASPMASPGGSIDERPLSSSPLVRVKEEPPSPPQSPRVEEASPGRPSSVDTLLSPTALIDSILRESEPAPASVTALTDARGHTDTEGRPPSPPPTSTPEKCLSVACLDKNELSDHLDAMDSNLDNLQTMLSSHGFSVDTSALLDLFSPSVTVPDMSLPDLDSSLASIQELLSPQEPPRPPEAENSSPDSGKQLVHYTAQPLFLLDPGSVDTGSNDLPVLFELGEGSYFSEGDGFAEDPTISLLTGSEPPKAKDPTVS
Method in brief: as §1

SPIC = target: T8, SPIC (Homo sapiens, UniProt Q8N5J4 1-248); conditions: protein: recombinant; tags: N-terminal GST; dsDNA, one strand shown
T8 sequence: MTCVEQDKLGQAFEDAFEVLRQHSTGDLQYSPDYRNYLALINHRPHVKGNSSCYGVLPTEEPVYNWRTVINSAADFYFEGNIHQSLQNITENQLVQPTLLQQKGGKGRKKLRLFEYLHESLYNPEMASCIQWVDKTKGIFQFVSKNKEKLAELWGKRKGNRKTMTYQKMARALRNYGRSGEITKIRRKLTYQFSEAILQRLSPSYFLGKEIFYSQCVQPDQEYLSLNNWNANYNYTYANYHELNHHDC
Method in brief: as §1

ELF4 = ELF4 (Homo sapiens, UniProt Q99607 1-663); conditions: protein: recombinant; tags: N-terminal GST; dsDNA, one strand shown
Chain of ELF4 (Q99607 whole entry): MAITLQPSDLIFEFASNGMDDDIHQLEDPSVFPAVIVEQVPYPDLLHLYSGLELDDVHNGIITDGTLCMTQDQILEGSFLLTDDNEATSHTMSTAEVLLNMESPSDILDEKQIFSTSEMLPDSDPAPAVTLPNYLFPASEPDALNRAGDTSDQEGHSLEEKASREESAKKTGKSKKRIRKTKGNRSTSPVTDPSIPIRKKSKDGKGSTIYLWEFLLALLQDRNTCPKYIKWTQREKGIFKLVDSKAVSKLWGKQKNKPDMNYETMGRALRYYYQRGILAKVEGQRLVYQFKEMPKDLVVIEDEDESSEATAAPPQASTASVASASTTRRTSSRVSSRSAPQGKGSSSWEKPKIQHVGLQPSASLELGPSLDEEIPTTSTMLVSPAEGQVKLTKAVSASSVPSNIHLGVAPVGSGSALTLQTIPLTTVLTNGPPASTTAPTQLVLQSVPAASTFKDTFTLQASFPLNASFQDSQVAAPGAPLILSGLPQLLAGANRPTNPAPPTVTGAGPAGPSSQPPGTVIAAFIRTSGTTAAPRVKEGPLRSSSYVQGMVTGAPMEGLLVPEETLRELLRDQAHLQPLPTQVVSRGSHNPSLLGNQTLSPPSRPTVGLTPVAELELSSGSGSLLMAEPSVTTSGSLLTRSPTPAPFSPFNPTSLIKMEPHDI
Method in brief: as §1

ELK4 = target: T9, ELK4 (Homo sapiens, UniProt P28324-2 1-405); conditions: protein: recombinant; tags: N-terminal GST; dsDNA, one strand shown
T9 sequence: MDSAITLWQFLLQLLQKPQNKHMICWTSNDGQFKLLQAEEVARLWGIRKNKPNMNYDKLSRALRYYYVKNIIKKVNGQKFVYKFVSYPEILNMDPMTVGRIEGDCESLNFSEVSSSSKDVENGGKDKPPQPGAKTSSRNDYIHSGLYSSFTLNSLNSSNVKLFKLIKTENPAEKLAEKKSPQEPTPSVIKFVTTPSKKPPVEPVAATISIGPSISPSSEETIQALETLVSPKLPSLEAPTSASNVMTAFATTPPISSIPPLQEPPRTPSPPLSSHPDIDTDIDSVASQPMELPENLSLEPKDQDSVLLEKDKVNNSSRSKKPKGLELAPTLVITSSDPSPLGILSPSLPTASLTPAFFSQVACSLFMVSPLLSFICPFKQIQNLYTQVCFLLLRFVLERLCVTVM
Method in brief: as §1

ETV2 = target: T10, ETV2 (Homo sapiens, UniProt O00321 1-342); conditions: protein: recombinant; tags: N-terminal GST; dsDNA, one strand shown
T10 sequence: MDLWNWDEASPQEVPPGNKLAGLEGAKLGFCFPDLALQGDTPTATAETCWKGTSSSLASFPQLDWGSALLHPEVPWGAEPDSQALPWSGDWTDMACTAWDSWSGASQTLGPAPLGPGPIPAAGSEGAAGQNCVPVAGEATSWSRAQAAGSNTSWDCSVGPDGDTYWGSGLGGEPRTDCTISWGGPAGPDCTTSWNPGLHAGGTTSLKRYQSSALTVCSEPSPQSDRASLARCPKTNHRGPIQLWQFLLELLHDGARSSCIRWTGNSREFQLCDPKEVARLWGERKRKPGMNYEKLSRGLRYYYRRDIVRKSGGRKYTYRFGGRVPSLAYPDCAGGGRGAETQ
Method in brief: as §1

ELF3 = target: T11, ELF3 (Homo sapiens, UniProt P78545 1-371); conditions: protein: recombinant; tags: N-terminal GST; dsDNA, one strand shown
T11 sequence: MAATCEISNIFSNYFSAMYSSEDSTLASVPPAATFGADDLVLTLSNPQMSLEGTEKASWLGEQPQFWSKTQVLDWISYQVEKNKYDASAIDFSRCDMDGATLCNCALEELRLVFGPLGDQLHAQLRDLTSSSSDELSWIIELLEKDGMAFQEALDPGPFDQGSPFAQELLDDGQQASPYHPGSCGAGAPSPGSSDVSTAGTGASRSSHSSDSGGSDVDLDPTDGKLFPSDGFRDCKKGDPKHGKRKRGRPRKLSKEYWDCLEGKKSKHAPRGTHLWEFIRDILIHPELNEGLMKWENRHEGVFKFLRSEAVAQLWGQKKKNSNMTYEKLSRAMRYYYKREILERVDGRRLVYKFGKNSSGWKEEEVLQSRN
Method in brief: as §1

CRX = CRX (Homo sapiens, UniProt O43186 1-299); conditions: protein: recombinant; tags: N-terminal GST; dsDNA, one strand shown
Chain of CRX (O43186 whole entry): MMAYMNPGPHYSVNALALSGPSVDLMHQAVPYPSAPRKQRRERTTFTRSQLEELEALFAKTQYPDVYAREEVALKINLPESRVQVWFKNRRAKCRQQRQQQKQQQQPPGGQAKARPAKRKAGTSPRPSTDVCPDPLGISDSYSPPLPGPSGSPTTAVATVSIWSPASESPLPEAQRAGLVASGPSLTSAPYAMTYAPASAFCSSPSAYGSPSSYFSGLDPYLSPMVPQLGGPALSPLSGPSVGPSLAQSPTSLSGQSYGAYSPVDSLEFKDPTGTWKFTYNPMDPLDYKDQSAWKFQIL
Method in brief: as §1

ETV1 = ETV1 (Homo sapiens, UniProt P50549 1-477); conditions: protein: recombinant; tags: N-terminal GST; dsDNA, one strand shown
Chain of ETV1 (P50549 whole entry): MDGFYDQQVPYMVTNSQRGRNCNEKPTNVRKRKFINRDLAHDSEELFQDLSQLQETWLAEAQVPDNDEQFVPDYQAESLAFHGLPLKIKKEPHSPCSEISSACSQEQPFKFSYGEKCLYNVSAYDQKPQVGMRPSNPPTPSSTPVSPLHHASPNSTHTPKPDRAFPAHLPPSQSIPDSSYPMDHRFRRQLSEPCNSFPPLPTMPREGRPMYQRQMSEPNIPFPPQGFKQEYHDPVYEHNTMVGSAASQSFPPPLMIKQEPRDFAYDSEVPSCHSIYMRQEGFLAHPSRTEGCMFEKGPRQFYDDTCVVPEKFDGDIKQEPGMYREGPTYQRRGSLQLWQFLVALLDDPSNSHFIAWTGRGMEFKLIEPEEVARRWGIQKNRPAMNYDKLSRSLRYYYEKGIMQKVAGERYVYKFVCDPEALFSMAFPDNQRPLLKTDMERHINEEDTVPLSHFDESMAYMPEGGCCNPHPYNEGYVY
Method in brief: as §1

TCCTCC
binding signal (FLI1): 1.47 fold enrichment (6-mer frequency, TF over GST control) | binding signal (ELK1): 1.61 fold enrichment (6-mer frequency, TF over GST control) | binding signal (GABPA): 1.49 fold enrichment (6-mer frequency, TF over GST control) | binding signal (ERG): 1.58 fold enrichment (6-mer frequency, TF over GST control) | binding signal (ELF1): 1.52 fold enrichment (6-mer frequency, TF over GST control) | binding signal (EHF): 1.61 fold enrichment (6-mer frequency, TF over GST control) | binding signal (SPI1): 1.68 fold enrichment (6-mer frequency, TF over GST control) | binding signal (SPIB): 1.6 fold enrichment (6-mer frequency, TF over GST control) | binding signal (ELK3): 1.55 fold enrichment (6-mer frequency, TF over GST control) | binding signal (FEV): 1.55 fold enrichment (6-mer frequency, TF over GST control) | binding signal (ETV5): 1.59 fold enrichment (6-mer frequency, TF over GST control) | binding signal (HSF1): 1.27 fold enrichment (6-mer frequency, TF over GST control) | binding signal (SPIC): 1.57 fold enrichment (6-mer frequency, TF over GST control) | binding signal (ELF4): 1.62 fold enrichment (6-mer frequency, TF over GST control) | binding signal (ELK4): 1.48 fold enrichment (6-mer frequency, TF over GST control) | binding signal (ETV2): 1.86 fold enrichment (6-mer frequency, TF over GST control) | binding signal (ELF3): 1.22 fold enrichment (6-mer frequency, TF over GST control) | binding signal (CRX): 1.4 fold enrichment (6-mer frequency, TF over GST control) | binding signal (ETV1): 1.53 fold enrichment (6-mer frequency, TF over GST control)
